# Results reported in PubChem BioAssay AID602393 (Broad Institute, 2012).
# Hit rate of the full screen: of about 350,000 compounds, about 7,000 (2%) were called active. The list comes from a sample in which actives are over-represented; it also holds similar structures and randomly drawn compounds. Values without a mark were called inactive. No stated cut-off is given here; in the data, active means activation above about 40%; inconclusive means no clear call, values can overlap the other calls; inactive means below that.
# Assay: Bmi1 luciferase reporter increase in mESCs, primary screen, esBAF inhibitor project, mouse ES cells, Bmi1 luciferase knock-in, single point (AID 602393);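 further: 0% = median of the plate's neutral control wells and 100% = double that signal; a rise in the Bmi1 reporter signal indicates esBAF inhibition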
# Settings: 24 h, at 12.5 µM, stronger effect = higher value, 100% = twice the neutral-well signal
row,Compound,reporter increase
1,CC1CN(Cc2ccccc2)C(=S)NC1=O (centres undefined),2.98%
2,O=C(/C=C/c1ccco1)NC(=S)Nc1ccccc1Br,12.7%
3,C[C@H](O)C#Cc1ccc2c(c1)O[C@H](CN(C)C)[C@@H](C)CN([C@H](C)CO)S2(=O)=O,-3.76%
4,CCNC(=O)[C@H]1[C@H](CO)[C@H]2Cn3c(ccc(/C=C/c4ccccc4)c3=O)[C@@H]1N2C(=O)C1CCC1,0.423%
5,Cc1c(C(N)=O)sc2ncn(CCOc3ccccc3)c(=O)c12,16.1%
6,C[C@H](NC(=O)C[C@H]1C=C[C@H](NS(=O)(=O)c2cccc(F)c2)[C@@H](CO)O1)c1ccccc1,-4.57%
7,O=C(Nc1cc(F)ccc1F)c1ccc2c(=O)n3c(nc2c1)CCC3,54.2% (active)
8,C[C@H](CO)N1C[C@H](C)[C@H](CN(C)C(=O)c2cnccn2)Oc2cc(C3=CCCC3)ccc2S1(=O)=O,4.52%
9,Cc1cccc(CSc2nnc(C)c(=O)n2N)c1,-7.26%
10,CCCN(C)C[C@H]1Oc2ncc(C#CC3CCCCC3)cc2C(=O)N([C@H](C)CO)C[C@@H]1C,-4.47%
11,CCCN(C)C[C@@H]1Oc2ncc(-c3cccc(C(=O)N(C)C)c3)cc2C(=O)N([C@H](C)CO)C[C@@H]1C,-6.02%
12,CCCNC(=O)C[C@H]1CC[C@H]2[C@@H](COC[C@H](O)CN2C(=O)CC)O1,5.31%
13,COc1ccc(-c2ccc3c(c2)[C@@H]2[C@@H](CCN2S(=O)(=O)c2ccccc2F)[C@H](CO)N3)cc1,-0.198%
14,CCc1ccc(NC(=O)Nc2ccncc2)cc1,19.8%
15,CCNC(=O)C[C@@H]1CC[C@H](NC(=O)C2CCC2)[C@@H](CO)O1,4.25%
16,COc1ccccc1CSc1nc2ccccc2[nH]1,69.6% (active)
17,Cc1nc(N)sc1-c1ccccc1,0.609%
18,COc1ccc(C(=O)Nc2ccc(C3(C#N)CCCC3)cc2)cc1OC,44% (active)
19,Cn1cnc(S(=O)(=O)N2C[C@H](O)COC[C@@H]3O[C@H](CC(=O)NC4Cc5ccccc5C4)CC[C@H]32)c1,1.23%
20,Cc1cc(C(=O)Nc2cccc3c2O[C@@H](CN(C)S(=O)(=O)c2ccc(F)cc2)[C@@H](C)CN([C@H](C)CO)C3=O)n(C)n1,5.98%
21,Cc1ccc(S(=O)(=O)N(CC(=O)N/N=C/c2ccc(F)cc2)c2cccc3cccnc23)cc1,0.787%
22,CC(Oc1cccc(NC(=O)c2cccs2)c1)C(=O)c1ccccc1 (centres undefined),5.41%
23,C(=N\Nc1ccc2ccccc2n1)/c1ccc2c(c1)OCO2,-72.8%
24,CS(=O)(=O)N1C[C@@H](O)COC[C@@H]2O[C@H](CC(=O)NC3Cc4ccccc4C3)CC[C@H]21,-3.82%
25,COc1ccc(NC(=O)Nc2ccc3nsnc3c2)cc1,100% (active)

row,Compound,reporter increase
1,CCCNC(=O)C[C@@H]1CC[C@H]2[C@H](COc3ccc(NS(=O)(=O)c4ccccc4C)cc3C(=O)N2C)O1,0.502%
2,Cc1ccccc1NC(=S)NC(=O)Cc1ccc(Cl)cc1,5.51%
3,CCCCSc1nc2ccccc2[nH]1,56.3% (active)
4,O=C(Nc1cccc2ccccc12)NC1CC1,-6.94%
5,CCCN1C[C@@H](C)[C@H](OC)CN(C)C(=O)c2ccc(NC(=O)C3CCOCC3)cc2OC[C@@H]1C,-4.1%
6,COc1cc(C(=O)NCC2(c3ccccc3)CCCC2)ccc1OC(C)C,-10.2%
7,COc1ccc(CN2C(=O)C(C)S/C2=N/N=C/c2ccco2)cc1 (centres undefined),70.2% (active)
8,O=C(Oc1ccc([N+](=O)[O-])cc1)c1ccc2ccccc2n1,0.987%
9,CCOc1ccc(C(=O)Nc2ccc(CN3CCOCC3)cc2)cc1Cl,9.32%
10,C[C@@H]1CN([C@@H](C)CO)C(=O)Cc2cc(NC(=O)CCCCCC(=O)Nc3ccccc3N)ccc2O[C@H]1CN(C)Cc1ccc(Cl)c(Cl)c1,-6.35%
11,COc1cc(NC(=O)COC(=O)c2ccc([N+](=O)[O-])s2)cc(OC)c1OC,-3.17%
12,COc1ccc(-c2nnc(NC(=O)CS(=O)(=O)c3ccc(Cl)cc3)o2)c(OC)c1,-8.93%
13,Cn1c(=NC(=O)c2ccco2)sc2cccc(F)c21,29%
14,COC(=O)/C=C/C(=O)NCc1ccco1,8.72%
15,C[C@@H]1CCCCO[C@H](CN(C)Cc2ccc3c(c2)OCO3)[C@@H](C)CN([C@H](C)CO)C(=O)c2cc(N(C)C)ccc2O1,0.519%
16,C[C@H](CO)N1C[C@H](C)[C@@H](CN(C)C)OCCCC[C@H](C)Oc2ccc(NC(=O)C3CCCCC3)cc2C1=O,-0.46%
17,Cn1c(CCN2CCCC2)nc2cc(NS(=O)(=O)c3ccccc3)ccc21,1.19%
18,COc1cccc(C(NC(C)=O)c2nc(-c3cnc4ccccc4c3)cs2)c1 (centres undefined),-2.81%
19,N#CCC(=O)NC(=O)NCC1CC1,6.44%
20,CO[C@@H]1CN(C)C(=O)c2cc(NC(=O)C3CCOCC3)ccc2OC[C@H](C)N(C)C[C@H]1C,-1.27%
21,O=C(c1ccco1)N1CCN(C(=O)c2cc(-c3ccccc3F)no2)CC1,66.3% (active)
22,O=C(Nc1cccnc1Cl)c1cc(-c2ccccc2O)on1,65% (active)
23,Cc1nonc1NC(=O)CSc1nc2ccccc2cc1C#N,36.1%
24,CC(C)C1CCN(C(=O)C2CCC(=O)N(C3CCCCCC3)C2)CC1 (centres undefined),55.6% (active)
